Laboratory results reported in the antibiotic and cytotoxicity screens of Wong et al. (2023).
Screen size: about 39,000 compounds; about 1,500 (3.8%) were called active. The sample holds actives, similar compounds and a random draw of the others, so the mix is not that of the screen.

Tested on: HSkMC (human skeletal muscle cells)
Assay: cytotoxicity call (relative viability < 0.9)
Details: 10 µM

SMILES | cytotoxicity call
CC[C@H](C)[C@H]1O[C@]2(CC[C@@H]1C)C[C@@H]1C[C@@H](C/C=C(\C)[C@@H](O[C@H]3C[C@H](OC)[C@@H](O[C@H]4C[C@H](OC)[C@@H](O)[C@H](C)O4)[C@H](C)O3)[C@@H](C)/C=C/C=C3\CO[C@@H]4[C@H](O)C(C)=C[C@@H](C(=O)O1)[C@]34O)O2 | active
C[C@@H]1CN([C@@H](C)CO)C(=O)c2c(c3ccccc3n2C)-c2ccccc2CO[C@H]1CN(C)Cc1cccc(F)c1 | inactive
C[C@@H]1CN([C@@H](C)CO)C(=O)Cc2cc(NC(=O)Cc3ccccc3)ccc2O[C@@H]1CN(C)Cc1ccc(C(F)(F)F)cc1 | active
CN(C)Cc1cn(CC[C@@H]2CC[C@H](NC(=O)Cc3cccnc3)[C@H](CO)O2)nn1 | inactive
C[C@@H]1CCCCO[C@H](CN(C)S(=O)(=O)c2ccccc2)[C@H](C)CN([C@@H](C)CO)C(=O)c2cc(NS(=O)(=O)c3ccc(Cl)cc3)ccc2O1 | inactive
C[C@H]1CCCCO[C@@H](CN(C)CC2CCCCC2)[C@@H](C)CN([C@@H](C)CO)C(=O)c2cc(NC(=O)Nc3ccc4c(c3)OCO4)ccc2O1 | active
CC(C)(C)[S@](=O)N1Cc2cc(C(=O)N3CCCCC3)nc(-c3cccc(C4=CCCC4)c3)c2[C@@H]1CCO | inactive
CC(N)(Cc1ccc(O)c(O)c1)C(=O)O (centres undefined) [listing 1 of 2 here] | inactive
CS(=O)(=O)CCNCc1nc(-c2ccc3ncnc(Nc4ccc(OCc5cccc(F)c5)c(Cl)c4)c3c2)cs1 | active
CC1OC(OC2C(O)CC(OC3C(O)CC(OC4CCC5(C)C(CCC6C5CC(O)C5(C)C(C7=CC(=O)OC7)CCC65O)C4)OC3C)OC2C)CC(O)C1O (centres undefined) | active
Cc1noc(C)c1S(=O)(=O)Nc1ccc2c(c1)C(=O)N([C@@H](C)CO)C[C@H](C)[C@H](CN(C)S(=O)(=O)c1cn(C)cn1)O2 | inactive
CCC(C)C1OC2(C=CC1C)CC1CC(CC=C(C)C(OC3CC(OC)C(OC4CC(OC)C(O)C(C)O4)C(C)O3)C(C)C=CC=C3COC4C(OC)C(C)=CC(C(=O)O1)C34O)O2 (centres undefined) | active
C=CCN1C(=O)[C@@]2(O[C@@H](CCn3cc([C@H](O)c4ccccc4)nn3)[C@H]([Si](C)(C)c3ccc(OC)cc3)[C@H]2C)c2cc(N3C(=O)c4cccc5cccc3c45)ccc21 | inactive
COc1ccc(NC(=O)Nc2cccc3c2O[C@@H](CN(C)Cc2ccc(-c4ccccc4)cc2)[C@@H](C)CN([C@H](C)CO)C3=O)cc1 | inactive
C[C@@H]1CCCCO[C@@H](CN(C)S(=O)(=O)c2cccs2)[C@@H](C)CN([C@H](C)CO)C(=O)c2cc(NC(=O)Nc3ccc4c(c3)OCO4)ccc2O1 | inactive
CCCN1C(C)=C(C(=O)OC)[C@@H](c2cccc([N+](=O)[O-])c2)C(C(=O)ON2CCC(c3ccccc3)(c3ccccc3)CC2)=C1C | active
C[C@@H]1CN([C@@H](C)CO)C(=O)c2cc(N(C)C)ccc2O[C@@H](C)CCCCO[C@@H]1CN(C)C(=O)CCCN(C)C | inactive
C[C@H]1CCCCO[C@H](CN(C)Cc2ccccc2)[C@@H](C)CN([C@@H](C)CO)C(=O)c2cc(NC(=O)Nc3ccc(F)cc3)ccc2O1 | inactive
C[C@@H]1CCCCO[C@H](CN(C)C(=O)Nc2ccc3c(c2)OCO3)[C@H](C)CN([C@H](C)CO)C(=O)c2cc(NS(=O)(=O)c3cccs3)ccc2O1 | inactive
C[C@H]1CN([C@@H](C)CO)C(=O)Cc2cc(NC(=O)Cc3ccccc3)ccc2O[C@H]1CN(C)Cc1ccc(C(F)(F)F)cc1 | inactive
CCc1nc2ccc(C(=O)NC3CCN(Cc4ccccc4)CC3)cn2c1N(C)CCN1CCOCC1 | inactive
C[N+](C)(CCOc1ccccc1)Cc1ccccc1.O=C([O-])c1cc2ccccc2cc1O | inactive
NNC(=O)c1cc2ccccc2[nH]1 | inactive

SMILES | cytotoxicity call
C[C@@H]1CN([C@H](C)CO)C(=O)c2cc(NC(=O)Nc3ccc(C(F)(F)F)cc3)ccc2O[C@@H]1CN(C)Cc1ccc(Oc2ccccc2)cc1 | active
COc1ccc2c3c(n(c2c1)C)[C@@H](CO)N(C[C@]13CCN(CC1)S(=O)(=O)C)C(=O)CN(C)C | inactive
C[C@@H]1CN([C@@H](C)CO)C(=O)Cc2cc(NC(=O)Nc3ccccc3)ccc2O[C@H]1CN(C)Cc1ccc(C(F)(F)F)cc1 | active
COc1ccc(S(=O)(=O)Nc2ccc3c(c2)C(=O)N([C@H](C)CO)C[C@H](C)[C@@H](CN(C)Cc2ccc(C(F)(F)F)cc2)OCCCC[C@@H](C)O3)cc1 | active
C[C@@H]1O[C@@H](O[C@H]2[C@H](OC(=O)[C@]34CCC(C)(C)C[C@H]3C3=CC[C@H]5[C@@]6(C)CC[C@H](O[C@@H]7O[C@H](CO)[C@@H](O)[C@H](O)[C@H]7O)C(C)(C)[C@@H]6CC[C@@]5(C)[C@]3(C)C[C@H]4O)OC[C@H](O)[C@@H]2O)[C@H](O)[C@H](O[C@@H]2OC[C@H](O)[C@H](O)[C@H]2O)[C@H]1O[C@@H]1OC[C@@H](O)[C@H](O[C@@H]2OC[C@H](O)[C@H](O)[C@H]2O)[C@H]1O | inactive
COc1ccc(NC(=O)Nc2ccc3c(c2)CC(=O)N([C@@H](C)CO)C[C@H](C)[C@H](CN(C)C(=O)Nc2cccc4ccccc24)O3)cc1 | inactive
C[C@H](CO)N1C[C@H](C)[C@@H](CN(C)S(=O)(=O)c2ccc(Cl)cc2)Oc2ccc(NC(=O)Nc3ccc(C(F)(F)F)cc3)cc2CC1=O | inactive
CC(N)(Cc1ccc(O)c(O)c1)C(=O)O (centres undefined) [listing 2 of 2 here] | inactive
C[C@H](CO)N1C[C@H](C)[C@@H](CN(C)Cc2ccc(C(=O)O)cc2)Oc2c(NS(=O)(=O)c3cn(C)cn3)cccc2C1=O | inactive
C[C@H](CO)N1C[C@H](C)[C@H](CN(C)Cc2ccc(C(F)(F)F)cc2)Oc2ccc(NC(=O)Cc3ccccc3)cc2C1=O | inactive
COc1ccc(NC(=O)Nc2ccc3c(c2)C(=O)N([C@@H](C)CO)C[C@@H](C)[C@@H](CN(C)CC2CCCCC2)OCCCC[C@@H](C)O3)cc1 | inactive
O=C(C[C@@H]1C=C[C@@H](NS(=O)(=O)c2ccccc2F)[C@@H](CO)O1)NCCCN1CCOCC1 | inactive
CS(=O)(=O)Nc1ccc2c(c1)[C@@H]1C[C@@H](CC(=O)NCc3ccc(-c4ccccc4)cc3)O[C@H](CO)[C@@H]1O2 | inactive
C[C@H](CO)N1C[C@H](C)[C@@H](CN(C)Cc2ccc(-c3ccccc3)cc2)Oc2ccc(NC(=O)Nc3ccc(C(F)(F)F)cc3)cc2CC1=O | active
C[C@H](CO)N1C[C@H](C)[C@@H](CN(C)Cc2ccc(C(F)(F)F)cc2)Oc2c(NC(=O)Nc3ccc(F)cc3)cccc2C1=O | inactive
C[C@@H]1CN([C@@H](C)CO)C(=O)Cc2cc(NC(=O)Cc3cn(C)c4ccccc34)ccc2O[C@H]1CN(C)Cc1ccc(Cl)c(Cl)c1 | inactive
CC[C@@H]1OC(=O)[C@H](C)[C@@H](O[C@H]2C[C@@](C)(OC)[C@@H](O)[C@H](C)O2)[C@H](C)[C@@H](O[C@@H]2O[C@H](C)C[C@H](N(C)C)[C@H]2O)[C@](C)(O)C[C@@H](C)/C(=N\OCOCCOC)[C@H](C)[C@@H](O)[C@]1(C)O | inactive
CCOC(=O)c1ccc(NC(=S)N[C@@H](NC(=O)c2ccc(Br)cc2)C(Cl)(Cl)Cl)cc1 | active
C[C@H]1CN([C@@H](C)CO)C(=O)c2cc(NC(=O)Nc3cccc4ccccc34)ccc2O[C@@H]1CN(C)Cc1ccc(C(=O)O)cc1 | inactive
Cc1noc(C)c1NC(=O)Nc1ccc2c(c1)C(=O)N([C@@H](C)CO)C[C@H](C)[C@@H](CN(C)Cc1ccncc1)OCCCC[C@@H](C)O2 | inactive
C[C@@H]1CN([C@H](C)CO)S(=O)(=O)c2ccc(C#Cc3ccncc3)cc2O[C@H]1CN(C)C(=O)C1CCOCC1 | inactive
Cc1nc2ccccc2n1Cc1ccc(Cl)cc1 | inactive
C[C@@H]1CN([C@@H](C)CO)C(=O)c2cc(NS(=O)(=O)c3ccc(F)cc3)ccc2O[C@@H](C)CCCCO[C@@H]1CN(C)C(=O)Nc1ccccc1 | inactive

SMILES | cytotoxicity call
C[C@@H]1CN([C@H](C)CO)C(=O)c2cc(C#CC3(O)CCCC3)cnc2O[C@H]1CN(C)C(=O)Cc1ccccc1 | inactive
COc1ccc(S(=O)(=O)N(C)C[C@H]2OCc3cnnn3CCCC(=O)N([C@@H](C)CO)C[C@@H]2C)cc1 | inactive
O=C(C[C@@H]1C[C@@H]2c3cc(NS(=O)(=O)c4ccc(F)cc4)ccc3O[C@@H]2[C@@H](CO)O1)NC1CCCC1 | inactive
Cc1ccc(S(=O)(=O)C[C@H](C)N2CCOCC2)c(S(=O)(=O)C[C@@H](C)N2CCOCC2)c1 | inactive
COc1ccccc1CN(C)C[C@@H]1OCc2ccccc2-c2c(n(C)c3ccccc23)C(=O)N([C@H](C)CO)C[C@H]1C | inactive
COc1ccc(NC(=O)Nc2ccc3c(c2)CC(=O)N([C@@H](C)CO)C[C@@H](C)[C@H](CN(C)Cc2ccc(Cl)c(Cl)c2)O3)cc1 | inactive
Cc1ccc(S(=O)(=O)Nc2ccc3c(c2)C(=O)N([C@@H](C)CO)C[C@H](C)[C@H](CN(C)S(=O)(=O)c2cn(C)cn2)O3)cc1 | inactive
C[C@@H]1CN([C@H](C)CO)C(=O)c2cccc(NC(=O)Nc3ccc(F)cc3)c2O[C@H]1CN(C)CC1CCCCC1 | inactive
COc1ccc(NC(=O)Nc2ccc3c(c2)CC(=O)N([C@H](C)CO)C[C@H](C)[C@H](CN(C)Cc2ccc(Cl)c(Cl)c2)O3)cc1 | inactive
CNC[C@H]1OCCCC[C@@H](C)Oc2ccc(NC(=O)c3ccncc3)cc2C(=O)N([C@@H](C)CO)C[C@H]1C | inactive
C[C@@H]1CN([C@@H](C)CO)C(=O)c2cc(NS(C)(=O)=O)ccc2O[C@@H]1CN(C)C(=O)Nc1ccc(C(F)(F)F)cc1 | inactive
C[C@@H]1CCCCO[C@H](CN(C)Cc2ccc(C(F)(F)F)cc2)[C@H](C)CN([C@H](C)CO)C(=O)c2cc(NC(=O)Nc3ccc4c(c3)OCO4)ccc2O1 | inactive
CCCCCCc1ccc(O)cc1O [listing 1 of 2 here] | active
CCCCCCc1ccc(O)cc1O [listing 2 of 2 here] | active
CCCNC(=O)N1C[C@@H](O)COC[C@H]2O[C@H](CC(=O)NCc3ccncn3)CC[C@@H]21 | inactive
O=C1CN(S(=O)(=O)Cc2ccccc2)C[C@@H]2[C@@H](c3ccc(C#Cc4ccc(F)cc4)cc3)[C@@H](CO)N12 | active
C[C@H]1CN([C@@H](C)CO)C(=O)c2cccc(NC(=O)Nc3ccc(C(F)(F)F)cc3)c2O[C@@H]1CN(C)Cc1ccc(Oc2ccccc2)cc1 | inactive
O=C(C[C@@H]1C[C@H]2c3cc(NC(=O)c4ccc5c(c4)OCO5)ccc3O[C@H]2[C@@H](CO)O1)NCc1ccc(Oc2ccccc2)cc1 | inactive
Cc1nc(C)n(C(=O)N2CCOCC2)n1 | inactive
COc1ccc(CN(C)C[C@@H]2OCCCC[C@@H](C)Oc3ccc(NC(=O)Nc4ccccc4)cc3C(=O)N([C@@H](C)CO)C[C@@H]2C)cc1 | inactive
O=C(Cn1ccc([N+](=O)[O-])n1)n1cccn1 | inactive
CC(N)O.Cc1cc(CC(C)CC(C)(C)C)n(O)c(=O)c1 (centres undefined) | inactive
Cc1ccc2c(Cl)cc(Cl)c(O)c2n1 | inactive
